Tau FP inhib: tau fibrillization inhibition (FP); actives 0.39% (n = 280,000); Potency, µM (titrated, usually from 57.7 µM), without a hit: at the top dose activity, negative = inhibition, hits mostly inhibitors; K18 P301L tau heparin fibrillization, Alexa594 FP, 6 h; AID 1468; P10636; further: nearly all actives have a fitted effect of over 55% in size
Target sequence (P10636 561-689 P618L limits assumed): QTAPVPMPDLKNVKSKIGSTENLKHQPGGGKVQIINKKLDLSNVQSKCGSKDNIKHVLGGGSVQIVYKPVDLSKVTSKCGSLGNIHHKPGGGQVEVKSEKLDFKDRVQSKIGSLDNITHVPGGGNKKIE
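Read-out: fluorescence polarization of Alexa 594-labeled tau (0.24 uM), 555 nm excitation, 632 nm emission. Mixtures held 15 uM unlabeled K18 P301L, compound and 20 uM heparin, pH 7 acetate buffer, incubated 6 hr at 37 C.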
Tau fluor cs: counter-screen for tau fibril formation inhibitors; tau K18 P301L Alexa594 fluorescence, heparin fibrillization; actives 0.93% (n = 280,000); Potency, µM (series often up to 57.7 µM), inactives show at the top dose activity change, negative = decrease; further: nearly all actives have a fitted effect of over 55% in size
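Human tau K18 P301L (15 uM unlabeled, 0.24 uM Alexa 594-labeled) in 100 mM sodium acetate pH 7 with 20 uM heparin, 6 hr at 37 C. ThT 30 uM added, 1 hr ambient; Alexa 594 FP and total fluorescence read at 555/632 nm.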
TexasRed fluor: Texas Red fluorescence interference in TRb-SRC2 counter-screen | actives 0.29% (n = 280,000) | Potency, µM (highest dose often 106 µM), for inactives: at the highest dose fluorescence change, negative = quenching | TRb/SRC2 Texas Red total fluorescence interference; active means well fitted curve in either direction with a large enough effect; inconclusive means small, poorly fitted or top-dose-only effect
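Flags fluorescent or light-absorbing compounds by total fluorescence, S + 2P, at 555 nm excitation and 632 nm emission. Mixture: 20 nM Texas Red SRC2 peptide, 0.6 uM human TRb LBD, 1 uM T3, 5% DMSO; compound exposure 5 h at ambient temperature.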
Tau fibril ThT: blocks human tau fibril formation measured by thioflavin T; Potency, µM (series often up to 57.4 µM), for inactives: at the highest dose activity, negative = inhibition, most hits filed as inhibitors; P10636; recombinant tau K18 P301L, heparin-induced fibrillization, ThT fluorescence; actives 2.1% (n = 270,000); further: nearly all actives have a fitted effect of over 55% in size
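Fibril formation assay: tau K18 P301L at 15 uM with trace Alexa 594 label, heparin inducer 20 uM, pH 7 sodium acetate buffer, 37 C for 6 hr; endpoint ThT signal.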
TRb-SRC2 inh: TRbeta-SRC2 interaction inhibition; AID 1469; P10828; actives 0.065% (n = 280,000); Potency, µM (titrated, usually from 106 µM), without a hit: top-dose activity change, negative = inhibition, usual class: inhibitors; TRbeta-SRC2 peptide binding, fluorescence polarization; receptor liganded with 1 µM T3;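 further: plate controls were bound peptide for no effect and peptide without receptor for full effect; nearly all actives have a fitted effect of over 50% in size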
Target sequence (P10828 whole entry, looked up): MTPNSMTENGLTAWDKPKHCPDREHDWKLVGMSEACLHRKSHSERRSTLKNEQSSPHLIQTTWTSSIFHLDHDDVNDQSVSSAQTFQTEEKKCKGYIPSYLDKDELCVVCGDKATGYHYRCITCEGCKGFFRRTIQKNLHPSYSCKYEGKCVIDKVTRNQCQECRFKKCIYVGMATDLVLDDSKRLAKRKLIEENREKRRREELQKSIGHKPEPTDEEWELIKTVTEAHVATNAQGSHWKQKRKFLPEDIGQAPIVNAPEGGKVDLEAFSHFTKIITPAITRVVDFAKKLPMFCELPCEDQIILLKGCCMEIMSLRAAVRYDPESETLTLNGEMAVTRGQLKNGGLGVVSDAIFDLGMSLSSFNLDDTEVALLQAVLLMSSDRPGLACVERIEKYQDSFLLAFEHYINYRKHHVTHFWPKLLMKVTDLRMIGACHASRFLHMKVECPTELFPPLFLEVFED
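Fluorescence polarization of 20 nM Texas Red SRC2 peptide (20-aa NR interaction domain) bound to 0.6 uM human TRb ligand-binding domain, with 1 uM T3, after 5 hr at ambient temperature; inhibition seen as decreased polarization.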
* = called active by the depositor; ? = inconclusive; / = no result given; ! = not active in a repeat; [ ] = another dose, or the depositor's remark. A selection: hits, their analogues and other compounds. The true share with any hit is near 3%. Unless noted, the call rests on the fitted dose curve; in most records, active means well fitted curve in the direction sought with a large enough effect; inconclusive means small, poorly fitted or top-dose-only effect, or another doubt; inactive means no such curve, though single readings can be large; an effect the other way counts as inactive or inconclusive. Unless noted, on the % scale 0 is the no-effect control and ±100 the full control effect; potency means the concentration at half of the fitted maximal effect.

SMILES | Tau FP inhib | Tau fluor cs | TexasRed fluor | Tau fibril ThT | TRb-SRC2 inh
CCOc1ccc2c(c1)c(=O)c(S(=O)(=O)c1ccccc1)cn2CC(=O)Nc1ccccc1OC | -13% | -12% | 0% | 12% | -4%
O=C(O)c1cc(N=Nc2ccc(-c3ccc(N=Nc4ccc(O)c(C(=O)O)c4)cc3)cc2)ccc1O | / | / | 28µM*[quencher] | / | ?
Cc1ncoc1C(=O)Nc1ncc([N+](=O)[O-])s1 | ? | -20% | -4% | 25µM* | 0%
Cc1nn(-c2ccccc2)c(N)c1N=Nc1ccc(Cl)cc1 | -6% | ? | -3% | 7.9µM* | -6%
CC1(OC(=O)CCc2ccccc2)C(=O)C=C2C=C(c3ccsc3)OC=C2C1=O (stereo unspecified) | ? | -11% | 0% | 25µM* | 8%
Cc1c2ccccc2nc2c(F)c(NCCO)c(F)c(F)c12 | ? | ? | -14% | 13µM* | 5%
CCOC(=O)CCN1C(=O)[C@H]2[C@H]3[C@H](O)[C@H](O)C/C(=N/O[C@@H]4O[C@@H](COC(C)=O)[C@@H](OC(C)=O)[C@@H](OC(C)=O)[C@H]4OC(C)=O)[C@@H]3CC[C@@H]2C1=O | -2%[11.6 µM] | -2%[11.6 µM] | 2%[11.2 µM] | -3%[11.5 µM] | -3%[11.2 µM]
CCN(CC)CCNc1cc(C)nc2c1C(=O)C(=O)C=C2N1CCCCC1 | ? | -27% | -1% | 8.9µM* | -4%
O=C(NCc1ccco1)c1cc(-c2cccs2)nc2ccccc12 | -9% | -25% | ? | -4% | 2%
O=C(Nc1nc(=O)n(C(=O)C2CC2)s1)c1ccccc1 | ? | -19% | 0% | 11µM* | -3%
Oc1ccc(N=Nc2ccc(Br)cc2)c(O)c1 | 2% | ? | -12% | 3.5µM* | -6%
CC(=O)Nc1ccccc1-c1nc2ccccc2n(CC(=O)Nc2cccc(C)c2C)c1=O | 1% | 9% | -2% | 9% | -2%
Cc1ccc(-c2cc3c(nn2)-c2ccccc2C3=O)cc1 | 4% | -13% | -3% | / | -1%
COc1ccccc1OCCn1cc(/C=N/NC(=O)c2ccncc2)c2ccccc21 | ? | 13µM*[quencher] | -2% | ? | -1%
O=C1C2=C(Nc3ccccc3SC2c2ccc(Cl)c(Cl)c2)c2ccccc21 (stereo unspecified) | ? | ? | -1% | ? | 3%
CCOC(=O)c1c(C)[nH]c(C)c1S(=O)(=O)N1CCCC(C(=O)NCc2ccc(Cl)cc2)C1 (stereo unspecified) | -3% | -3% | 1% | 9% | -5%
NC(CCC(=O)N[C@@H](CS)C(=O)NCC(=O)O)C(=O)O (stereo partly specified) | ? | -18% | -1% | 32µM* | 0%
Cc1cc(OC(=O)c2c(C)cc(O)cc2O)cc(O)c1C(=O)O | 0% | -13% | -4% | -12% | 8%
CCOC(=O)c1c(-c2ccccc2)csc1NC(=O)c1nc(S(=O)(=O)CC)ncc1Cl | ? | ? | 12% | 13µM* | -7%
COC(=O)c1ccc(I)cc1S(=O)(=O)NC(=O)Nc1nc(C)nc(OC)n1 | / | / | 1%[201 µM] | / | -2%[201 µM]
COc1cc(Nc2nc(SCc3cccc(Cl)c3)nc3ccccc23)cc(OC)c1 | 7.9µM* | ? | -1% | ? | 2%
CN1CCN(C2=C(Cl)C(=O)N(c3cccc(Cl)c3)C2=O)CC1 | ? | ? | -1% | 22µM* | -3%
NCCC(=O)N[C@H](Cc1cnc[nH]1)C(=O)O | -6% | -5% | -3% | 0% | -4%
COc1ccc(-c2cn3cc([N+](=O)[O-])ccc3n2)cc1OC | 7% | -22% | -8% | 4.5µM* | 5%
CCN(c1ccccc1)S(=O)(=O)c1nnc(NC(=O)C(C)Oc2ccccc2)s1 (stereo unspecified) | 7% | -19% | -10% | ? | 1%
SMILES | Tau FP inhib | Tau fluor cs | TexasRed fluor | Tau fibril ThT | TRb-SRC2 inh
CC(=O)N1c2ccc(S(=O)(=O)NCCc3cccc(C)c3)cc2CC1C (stereo unspecified) | -4% | -11% | -5% | -4% | 3%
CCOc1ccc(NCc2cc3cc(OC)ccc3[nH]c2=O)cc1 | -6% | ? | -2% | 6.3µM* | 0%
CCSc1nnc(NC(=O)c2cc(=O)c3cc(C)ccc3o2)s1 | -2% | -3% | -1% | ? | -5%
COC(=O)N/N=C/c1c[nH]c2ccccc12 | 3% | 1% | -3% | -4% | 2%
COc1ccc(OC)c(Nc2cc(C(=O)NCCCN3CCOCC3)c3ccccc3n2)c1 | 12% | -27% | -1% | -17% | -2%
Nc1cc([N+](=O)[O-])ccc1O | 1% | 6% | 0.11µM*![quencher] | 8% | 7%[201 µM]
COc1cc(Nc2nc(SCc3ccccc3F)nc3ccccc23)cc(OC)c1 | 7.1µM* | ? | -2% | ? | 11%
Cc1[nH]c2c(ccc3ccccc32)c1C1C(CCN)C1(C)C (stereo unspecified) | ? | 16µM*[quencher] | -4% | ? | -15%
Cc1cc2c(n1-c1ccc(C(=O)NCCc3ccccc3)cc1)CCC(C)C2 (stereo unspecified) | ? | -19% | -2% | ? | 2%
COC(=O)c1cc(NC(=O)c2cc(-c3ccc(OC)cc3)oc2C(F)(F)F)ccc1N1CCOCC1 | ? | 8.9µM*[quencher] | -3% | / | 6%
O=C1OC2(c3cc(I)c(O)c(I)c3Oc3c2cc(I)c(O)c3I)c2c(Cl)c(Cl)c(Cl)c(Cl)c21 | / | / | 7.1µM*[fluorescent] | / | 25µM*
CCc1cc(-c2[nH]ncc2-c2ccc3c(c2)OCO3)c(O)cc1O | ? | 14µM*[quencher] | -2% | ? | 3%
CC1=C(C(=O)Nc2ccc(C)cc2C)C(c2ccc(C(C)C)cc2)n2nc(C(F)(F)F)nc2N1 (stereo unspecified) | -13% | -23% | ? | ? | -4%
O=C(Cc1ccccc1)N/N=C/C=C/c1ccccc1[N+](=O)[O-] | -12% | -3% | 0% | -4% | -7%
COc1ccc(N(CC(=O)NC(C)c2ccccc2)S(=O)(=O)c2c(C)nn(C)c2C)cc1 (stereo unspecified) | -5% | -9% | 0% | -2% | -5%
COc1cccc(C(=O)/C=C/Nc2cc(C)ccc2O)c1 | 6% | 16µM*[quencher] | -11% | 3.5µM* | -2%
CC(C)c1ccc(/C=C2\SC(N3CCCC3)=NC2=O)cc1 | 15% | 2% | -3% | -14% | 3%
CCC(=O)N1CCc2cc(S(=O)(=O)NCCC(=O)Nc3ccc(C)cc3C)ccc21 | -5% | -7% | 1% | 1% | -3%
CCOC(=O)N1CCN(c2nc(-c3ccc(OC)cc3)no2)CC1 | -3% | -11% | -1% | ? | -14%
CCN(CC)CCN1c2ccccc2Sc2ccc3ccccc3c21 | 2% | ? | -1% | ? | 6%
CC1CCC(C(C)C)C(OC(=O)COC(=O)c2cc(O)ccc2N)C1 (stereo unspecified) | ? | 11µM*[quencher] | -1% | -14% | -2%

Assay outcomes deposited in PubChem BioAssay by National Center for Advancing Translational Sciences (NCATS).
